# Measured values published in the OligoGym collection.
# Target: COPS8
# Assay: pooled miR-30 sensor sort-seq; sequence = guide strand
# Conditions: shRNA
# Further: reference of the scale not given here.
row,Sequence,sensor-assay potency score (higher = more potent)
1,TTCTTTTCCAAAGATATCTTGC,-0.431
2,TTGATGGTTGTATAGATCCCAG,-1.45
3,TTGCAGATTTTATAGCAGGTGG,-0.905
4,TTTTCCAAAGATATCTTGCATT,-0.738
5,TTTTTGAAACTAAAGGCGCTTT,-0.00727
6,TTGTTGCATCTCTAAGTGCTTC,-1.16
7,TAGAAGCTGACCATACACTGGG,0.625
8,ATTCTTTGTCCTACTGACCAAA,-1.48
9,TTTCTGGGCAGAACCATTCTTG,-0.632
10,TATGGAGCAAATATAAAGCTAG,-0.121
11,TATTTTATCACATAGTAAGGAA,-0.329
12,TTACATTTCTACGTTTGTCAGT,-0.228

# Target: COQ3
# Assay: as above
# Conditions: shRNA
row,Sequence,sensor-assay potency score (higher = more potent)
1,TTAATCTGTAGAGTCCCACTGA,0.477
2,TTCTTCACATAAACCGCCGAGG,-1.27
3,TAGAGCATTCCTACCACTGTTT,-0.0231
4,TAGTAATGAATAAAGAACCACC,-0.744
5,TAACACTTGACAGCAGCACTGT,-0.0361
6,TATGGTTCTGTATTCATTGAAA,-1.12
7,TACCTGAAACTCTTTATTCTGT,-0.297
8,AAACAGGAAAAGATCGTCCTGT,0.479
9,TTGAAAACATCAGATATCCAAG,-0.816
10,TAGGATTTGAACCATATGGTTC,-0.787
11,TTAATGTTCTCATCCACAGGGT,0.284
12,TTAGCTTGGAGCTCTTCTGTTT,-0.684

# Target: COQ9
# Assay: as above
# Conditions: shRNA
row,Sequence,sensor-assay potency score (higher = more potent)
1,TTTCAAAGCTCTTTCAATCTGT,0.272
2,TTGTGTTGTAGATGGCAGCCAG,-0.498
3,TATTAGGAACTGAAGAAGCAGC,-1.33
4,TCCTCTTCTAGCACACGTGTGA,-0.72
5,TCTAGCACACGTGTGAGCCGGG,0.25
6,TATTAGCTCACTGCCATCCTTC,-0.456
7,TTGGTCTGGTATTAGGAACTGA,-0.609
8,TTCTGCTCATCTGAAGACCTTA,-0.0401
9,TTTTCAATCACACAGTTGCAGT,-1.24
10,ATCATCACCAGCTCTGTTGTGT,-0.201
11,TAGTCCTCCTCCTCCTCGCCGC,-1.01
12,TTCATTGCATCATTAACCCGGT,0.189

# Target: CORIN
# Assay: as above
# Conditions: shRNA
row,Sequence,sensor-assay potency score (higher = more potent)
1,TTTATTGCTGTCTTTTATCAGT,-0.911
2,TAAATCTGTCTTTTAATCCATT,-1.02
3,TTAAACATGTAAATTATCTTGG,0.389
